Out of some 300,000 compounds screened, about 950 (0.32%) were called active.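 The calls were made as follows: active = mean activation of at least 10% of the iron chelator positive control signal, with at least half of replicates also reaching 10%; inconclusive = mean and replicate majority disagree about reaching 10%; inactive = mean and most replicates under 10%.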 Only a selection was taken, and actives are over-represented in it overall.
Assay: hypoxia response element reporter activation – cell-based, U2OS HRE-luciferase, luminescence, primary screen (AID 1910)
Conditions: hits give high values, screened at 7.5 µM (by protocol), normalized: DMSO 0%, desferrioxamine 100%

Compound	activation
CC(NC(=O)c1cc(-c2ccccc2)on1)c1ccccc1 (configuration not stated)	0.0998% (inactive)
Cc1ccccc1N1CCN(Cc2nc(Cc3ccccc3F)no2)CC1	0.117% (inactive)
O=C(NCCCN1CCOCC1)c1cc(-c2cccc(O)c2)on1	-0.131% (inactive)
Cc1cccc(C(=O)OC(C)C(=O)NC2CCCc3ccccc32)c1O (configuration not stated)	-0.427% (inactive)
COc1ccccc1C(=O)Nc1ccc(NC(=O)c2ccco2)c(C)c1	0.062% (inactive)
O=C(NCCCN1CCOCC1)c1cc(-c2ccccc2F)no1	10.1% (active)
O=C(N/N=C/c1ccccc1O)/C(=C/c1ccccc1)CCO	31.1% (active)
COc1ccccc1-c1cc(C(=O)NCCCn2ccnc2)no1	0.0935% (inactive)
CCN(CC)c1ccc(/C=N/NC(=O)CNC(=O)c2cccnc2)cc1	-0.424% (inactive)
CC1C(=O)N2CCCc3cc(S(=O)(=O)NCc4ccc(F)cc4)cc1c32 (configuration not stated)	2.62% (inactive)
COc1ccc(NC(=O)CN(C)C(=O)c2n[nH]c3ccccc23)cc1	2.08% (inactive)
CCS(=O)(=O)c1ccc(-c2cccc(NC(=O)c3ccc(Br)o3)c2)nn1	-0.865% (inactive)
C/C(=N\NC(=O)Cc1ccc(Br)cc1)c1cccnc1	24.8% (active)
CCOc1ccc(NC(=O)c2ccc(NC(=O)CN3C(=O)C(=O)N(CC(C)C)C3=O)cc2)cc1	-0.207% (inactive)
COc1cccc(-c2ccc(C#N)c(SCC(=O)NCCc3ccc(Cl)cc3)n2)c1	-0.149% (inactive)
C/C(=N\NC(=O)c1ccccc1F)c1ccccn1	1.74% (inactive)
COCCNC(=S)N(CCc1c(C)[nH]c2ccc(C)cc12)Cc1cccnc1	0.573% (inactive)
COc1cc(-c2nnc(NC(=O)C3=COCCO3)o2)cc(OC)c1OC	-0.75% (inactive)
COc1ccc(O)c(/C=N/N=C/c2cccc([N+](=O)[O-])c2)c1	-2.34% (inactive)
CCCCn1c(N)c(N(CC(C)C)C(=O)C2CSC3(C)CCC(=O)N23)c(=O)[nH]c1=O (configuration not stated)	0.199% (inactive)
Cc1ccc(OCCCCc2c(C)n[nH]c2C)cc1	0.618% (inactive)
CCCN(CCC)C(=S)Nc1cc(C(=O)OC)ccc1C(=O)OC	166% (active)
O=[N+]([O-])c1ccc(O)c(/C=N/Nc2ccccc2[N+](=O)[O-])c1	1.42% (inactive)
Cn1cnc2c1c(=O)n(Cc1ccccc1C#N)c(=O)n2C	-28% (inactive)

Compound	activation
CC(CN1CCCCC1)OC(=O)c1ccccc1Cl (configuration not stated)	-0.0657% (inactive)
Oc1ccc(N=Nc2nccs2)c(O)c1	-0.857% (inactive)
O=C(Cc1ccccc1)n1nc(-c2ccccc2)nc1NCc1ccco1	1.38% (inactive)
O=C(Cc1ccc(Br)cc1)NCCc1ccccc1	0.0277% (inactive)
Cc1ccc(SCc2c(C(=O)N/N=C/C3CC=CCC3)nnn2-c2nonc2N)cc1 (configuration not stated)	0.655% (inactive)
COc1cc(NC(=O)C2CC(c3ccccc3O)=NO2)c(OC)cc1Cl (configuration not stated)	-1.02% (inactive)
Cc1ccc(/C=N/NC(=O)CSc2ccccn2)o1	-0.331% (inactive)
Cc1cc(C)nc(-n2ncc3c2CC(c2ccc(C(C)C)cc2)CC3=O)n1 (configuration not stated)	0.0559% (inactive)
CCN1/C(=C\c2ccc3ccccc3[n+]2CC)Sc2cc(C)ccc21	16.3% (active)
CCc1cccc(C)c1NC(=O)COC(=O)CC1CCCC1	-0.451% (inactive)
CCOc1ccc(C(C)=O)cc1COC(=O)CNC(=O)c1cccs1	0.00171% (inactive)
O=C(CSc1ccc(/C=N/NC(=O)c2cccc(F)c2)o1)Nc1ccccc1	0.0126% (inactive)
O=C(NCCCn1ccnc1)c1cc(-c2ccccc2)on1	35.8% (active)
c1ccc(-c2nc(NCc3ccco3)c3ccccc3n2)cc1	0.461% (inactive)
Cc1nc(-c2ccccc2)sc1C1(C)CC(c2cccnc2)=NO1 (configuration not stated)	5.85% (inactive)
O=C(Nc1ccc(F)c([N+](=O)[O-])c1)C1CCCO1 (configuration not stated)	-0.403% (inactive)
COc1ccc(-c2cc(C(F)(F)F)nc(S(C)(=O)=O)n2)cc1OC	18.9% (active)
COc1ccc(NC(=O)c2cccc(NC(=O)c3ccco3)c2)c(OC)c1	10.1% (active)
c1ccc(NCc2cccc3ccccc23)nc1	-34.2% (inactive)
COc1ccccc1C1=CC(=O)CCC1	0.17% (inactive)
CC(=O)Nc1ccc(Nc2c3ccccc3nc3ccccc23)cc1	7.58% (inactive)
Cc1ccc(NC(=O)COc2coc(CN3CCc4ccccc4C3)cc2=O)cc1Cl	-0.873% (inactive)
Cc1cc(Nc2ccc(Cl)cc2)nc(N2CCOCC2)n1	0.664% (inactive)

Source: PubChem BioAssay AID1910 (Broad Institute, 2009)
